From PubChem BioAssay (Tox21)
Records with an inconclusive call do not appear. A call without a number means that no potency is given here. Calls of active or inactive are those of the source. Unless noted, calls follow the shape of the full dose curve.

What was measured:
[1] = biological target: Gonadotropin-releasing hormone receptor (Homo sapiens) (UniProt P30968); experiment: Human gonadotropin-releasing hormone receptor (GnRHR) small molecule agonists, calcium flux assay in GnRHR-HEK293 cells (AID 1920063); also: nearly all actives have a fitted effect of over 35% in size
Chain of Gonadotropin-releasing hormone receptor (Homo sapiens) (P30968 whole entry, looked up): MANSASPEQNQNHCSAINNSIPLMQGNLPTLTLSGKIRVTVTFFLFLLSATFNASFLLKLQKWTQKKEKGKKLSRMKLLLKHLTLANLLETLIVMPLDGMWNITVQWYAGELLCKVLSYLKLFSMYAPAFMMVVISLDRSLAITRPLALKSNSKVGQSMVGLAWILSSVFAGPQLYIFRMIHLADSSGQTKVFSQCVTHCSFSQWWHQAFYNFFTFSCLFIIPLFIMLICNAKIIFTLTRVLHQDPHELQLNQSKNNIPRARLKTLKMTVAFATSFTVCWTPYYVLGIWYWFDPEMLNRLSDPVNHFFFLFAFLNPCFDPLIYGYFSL
In short: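 Fluorescence kinetics (480 nm excitation, 540 nm emission; 3 min, 1 s steps) report calcium mobilisation in human GnRHR-HEK293 cells in agonist mode. Dye incubation: 1 h, 37 C.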

[2] = G protein-coupled receptor (GPCR) small molecule agonists, calcium flux assay: HEK293 wild type cell line counter screen (AID 1920065)
In short: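 Readout: fluorescence at 480 nm excitation/540 nm emission, sampled at 1 s intervals for 3 min. Cells had been cultured 18 h, then dye-loaded 1 h at 37 C before compound or ATP addition.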

[3] = p53 small molecule agonists, cell-based qHTS assay with human liver microsomes (AID 1963577);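 also: p53 response element beta-lactamase reporter cells with liver microsomes plus NADPH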
In short: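 HLM-supplemented p53RE-bla reporter assay: 16 h compound exposure at 37 C, microsomes and NADPH each 0.5 mg/mL final, read by fluorescence intensity.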

[4] = p53 small molecule agonists, cell-based qHTS assay with rat liver microsomes (AID 1963578)
In short: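 Quantitative HTS of the Tox21 10K library: p53RE-bla cells, rat liver microsomes plus NADPH at 0.5 mg/mL final each, 16 h at 37 C, beta-lactamase fluorescence detection.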

[5] = p53 small molecule agonists, cell-based qHTS assay with rat liver microsomes: qHTS cell viability counter screen (AID 1963580); also: nearly all actives have a fitted effect of over 45% in size
In short: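 In HCT-116 cells carrying a p53 response element-bla reporter, compounds were metabolically activated in situ by rat liver microsomes with NADPH over 16 h. Cell ATP content then served as the cytotoxicity measure.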

[6] = p53 small molecule agonists, cell-based qHTS assay: qHTS cell viability counter screen (AID 1963581); also: nearly all actives have a fitted effect of over 45% in size
In short: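 In the same plates used for the p53 bla reporter, HCT-116 cells given compounds for 16 h at 37 C received CellTiter-Glo; luminescence was recorded 30 min later at room temperature.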

[7] = p53 small molecule agonists, cell-based qHTS assay (AID 1963582; active = well fitted activation curve with a large enough effect in the signal ratio in the repeat runs, not every such curve was filed as active; the % refers to the signal ratio; also: potency is read from the fitted curve at half-maximal effect)
In short: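 Compounds are pin-transferred in DMSO onto p53RE-bla cells and incubated 16 h at 37 C. The B/G FRET beta-lactamase substrate is then applied for 2 h at RT and fluorescence recorded.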

[8] = biological target: 5-hydroxytryptamine receptor 2A (Homo sapiens) (UniProt P28223); experiment: 5-hydroxytryptamine receptor 2A (HTR2A) small molecule antagonists, cell-based qHTS assay (AID 1963586); also: nearly all actives have a fitted effect of over 45% in size; also: potency is read from the fitted curve at half-maximal effect
Chain of 5-hydroxytryptamine receptor 2A (Homo sapiens) (P28223 whole entry, looked up): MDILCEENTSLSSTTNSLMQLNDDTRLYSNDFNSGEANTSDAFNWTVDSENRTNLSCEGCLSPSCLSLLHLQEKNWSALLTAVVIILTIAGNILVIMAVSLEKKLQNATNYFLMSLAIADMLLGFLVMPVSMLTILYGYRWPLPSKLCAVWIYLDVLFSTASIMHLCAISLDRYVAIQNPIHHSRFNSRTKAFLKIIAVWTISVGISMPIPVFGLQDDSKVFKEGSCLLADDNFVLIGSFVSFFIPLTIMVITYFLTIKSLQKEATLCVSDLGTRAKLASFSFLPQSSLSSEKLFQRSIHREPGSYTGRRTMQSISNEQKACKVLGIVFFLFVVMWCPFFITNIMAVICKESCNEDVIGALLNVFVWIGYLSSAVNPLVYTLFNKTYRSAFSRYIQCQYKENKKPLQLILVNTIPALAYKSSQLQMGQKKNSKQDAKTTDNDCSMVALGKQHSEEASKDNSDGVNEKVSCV
In short: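 Antagonist-mode intracellular calcium assay: DOI (4 nM) added after 5 min compound pre-incubation at room temperature to dye-loaded HTR2A-CHO cells. Fluorescence followed for 3 min, sampled every second.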

[9] = biological target: 5-hydroxytryptamine receptor 2A (Homo sapiens) (UniProt P28223); experiment: 5-hydroxytryptamine receptor 2A (HTR2A) small molecule agonists, cell-based qHTS assay (AID 1963587); also: nearly all actives have a fitted effect of over 30% in size
In short: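 HTR2A-CHO cells, plated 18 h at 37 C/5% CO2, dye-loaded 1 h at 37 C; compounds in DMSO added by pin tool (agonist mode). Intracellular calcium flux read as kinetic fluorescence on FDSS over 2 min at 1 s intervals.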

[10] = biological target: Muscarinic acetylcholine receptor M1 (Homo sapiens) (UniProt P11229); experiment: Cholinergic receptor muscarinic 1 (CHRM1) small molecule antagonists, cell-based qHTS assay (AID 1963588); also: nearly all actives have a fitted effect of over 40% in size
Chain of Muscarinic acetylcholine receptor M1 (Homo sapiens) (P11229 whole entry, looked up): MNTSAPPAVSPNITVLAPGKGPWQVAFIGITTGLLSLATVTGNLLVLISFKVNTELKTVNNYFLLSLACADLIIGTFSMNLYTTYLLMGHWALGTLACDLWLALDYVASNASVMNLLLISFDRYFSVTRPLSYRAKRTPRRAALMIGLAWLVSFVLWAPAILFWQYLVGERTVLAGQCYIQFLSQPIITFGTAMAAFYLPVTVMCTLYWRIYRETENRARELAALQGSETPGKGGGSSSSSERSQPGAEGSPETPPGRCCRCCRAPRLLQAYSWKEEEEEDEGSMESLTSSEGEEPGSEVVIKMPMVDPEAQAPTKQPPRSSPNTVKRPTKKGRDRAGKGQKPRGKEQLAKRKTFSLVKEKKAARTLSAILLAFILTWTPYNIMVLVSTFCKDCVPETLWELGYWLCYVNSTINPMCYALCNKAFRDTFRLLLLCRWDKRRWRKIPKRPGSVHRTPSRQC
In short: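 CHRM1-CHO calcium-flux assay, antagonist mode. Cells were seeded 18 h, dye-loaded 1 h at 37 C and given compound for 5 min at RT, then acetylcholine was added at 50nM. FDSS fluorescence was read 3 min; 15 concentrations, three runs.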

[11] = cAMP Responsive Elements (CRE) small molecule antagonists, cell-based qHTS assay (AID 1963591; active = well fitted inhibition curve with a large enough effect in the signal ratio in the repeat runs, not every such curve was filed as active; the % refers to the signal ratio)
In short: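 Inhibition of NKH477-driven (0.25 uM final) CRE-beta-lactamase signal in HEK293T cells, 3 h compound exposure at 37 °C, detected by FRET substrate fluorescence.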

[12] = biological target: Beta-2 adrenergic receptor (Homo sapiens) (UniProt P07550); experiment: Adrenergic beta2 receptor (ADRB2) small molecule antagonists, cell-based qHTS assay (AID 1963592); also: nearly all actives have a fitted effect of over 50% in size; also: potency is read from the fitted curve at half-maximal effect
Chain of Beta-2 adrenergic receptor (Homo sapiens) (P07550 whole entry, looked up): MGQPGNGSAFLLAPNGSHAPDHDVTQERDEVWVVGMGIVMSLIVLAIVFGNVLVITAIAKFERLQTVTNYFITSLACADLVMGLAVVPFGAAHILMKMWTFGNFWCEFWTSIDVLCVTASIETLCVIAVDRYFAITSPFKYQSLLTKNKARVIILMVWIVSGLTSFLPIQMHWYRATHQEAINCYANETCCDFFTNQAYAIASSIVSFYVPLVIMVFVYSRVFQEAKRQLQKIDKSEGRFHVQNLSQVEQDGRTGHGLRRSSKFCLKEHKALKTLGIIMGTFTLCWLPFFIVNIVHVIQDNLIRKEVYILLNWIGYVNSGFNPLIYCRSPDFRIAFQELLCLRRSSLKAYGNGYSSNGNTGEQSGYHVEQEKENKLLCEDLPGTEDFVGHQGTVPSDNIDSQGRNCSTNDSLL
In short: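 Cells (CHO, stable ADRB2 overexpression) incubated 18-20hr at 37C; compounds added from DMSO; agonist mix (1nM isoproterenol, 100uM IBMX, 25uM Ro-20-1724) added; 0.5hr RT; d2-cAMP and anti-cAMP-cryptate added; 1hr RT; 665/615 nm read.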

[13] = biological target: D(2) dopamine receptor (Homo sapiens) (UniProt P14416); experiment: Dopamine D2 receptor (DRD2) small molecule agonists, cell-based qHTS assay (AID 1963594); also: nearly all actives have a fitted effect of over 35% in size
Chain of D(2) dopamine receptor (Homo sapiens) (P14416 whole entry, looked up): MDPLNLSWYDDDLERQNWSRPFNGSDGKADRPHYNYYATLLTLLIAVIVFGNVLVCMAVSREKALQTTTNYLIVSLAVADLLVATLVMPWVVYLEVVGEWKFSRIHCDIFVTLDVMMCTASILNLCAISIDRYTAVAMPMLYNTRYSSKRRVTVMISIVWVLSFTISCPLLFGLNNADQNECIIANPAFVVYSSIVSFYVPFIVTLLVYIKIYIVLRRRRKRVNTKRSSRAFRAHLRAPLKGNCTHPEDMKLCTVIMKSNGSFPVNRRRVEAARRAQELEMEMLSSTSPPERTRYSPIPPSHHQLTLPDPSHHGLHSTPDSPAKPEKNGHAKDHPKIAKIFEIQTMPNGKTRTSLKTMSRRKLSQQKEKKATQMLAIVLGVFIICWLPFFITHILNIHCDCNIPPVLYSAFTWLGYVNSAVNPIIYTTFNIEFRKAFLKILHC
In short: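 HEK293 cells stably expressing DRD2 were cultured 24 h at 37 C, then given Ro20-1724 (0.1 mM final) and compounds for 10 min at room temperature. NKH477 (200nM) was then added for 30 min. cAMP was read by HTRF.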

[14] = biological target: D(2) dopamine receptor (Homo sapiens) (UniProt P14416); experiment: Dopamine D2 receptor (DRD2) small molecule antagonists, cell-based qHTS assay (AID 1963595; active = well fitted inhibition curve with a large enough effect in the signal ratio in the repeat runs, with a control signal flat; the % refers to the signal ratio)
In short: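 Antagonism was scored as restored cAMP in HEK293-DRD2 cells. These cells were stimulated with 200 nM NKH477 and 12 nM quinpirole for 30 min at room temperature, in the presence of 0.1 mM Ro20-1724.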

[15] = biological target: KiSS-1 receptor (Homo sapiens) (UniProt Q969F8); experiment: Human kisspeptin (KISS1R) small molecule agonists, calcium flux assay in KISS1R-HEK293 cells (AID 1920064; active = well fitted activation curve with a large enough effect in the repeat runs)
Chain of KiSS-1 receptor (Homo sapiens) (Q969F8 whole entry, looked up): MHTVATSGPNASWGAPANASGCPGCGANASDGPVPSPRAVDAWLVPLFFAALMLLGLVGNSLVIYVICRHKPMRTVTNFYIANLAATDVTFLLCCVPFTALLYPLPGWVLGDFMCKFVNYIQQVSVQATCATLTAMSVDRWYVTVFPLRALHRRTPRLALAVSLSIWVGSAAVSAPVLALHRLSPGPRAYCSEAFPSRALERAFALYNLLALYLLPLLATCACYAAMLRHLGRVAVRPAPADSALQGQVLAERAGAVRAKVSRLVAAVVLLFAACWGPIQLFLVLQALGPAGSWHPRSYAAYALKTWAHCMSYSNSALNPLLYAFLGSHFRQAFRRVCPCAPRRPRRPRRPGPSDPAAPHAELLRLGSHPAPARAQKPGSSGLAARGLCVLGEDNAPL
In short: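 Measures KISS1R agonism through calcium-sensitive dye fluorescence in stably transfected HEK293 cells, read for 3 min after pin-tool compound delivery; 15-point titrations in triplicate.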

[16] = p53 small molecule agonists, cell-based qHTS assay with human liver microsomes: qHTS cell viability counter screen (AID 1963579); also: nearly all actives have a fitted effect of over 45% in size
In short: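 Viability of p53RE-bla cells is measured as CellTiter-Glo luminescence following a 16 h, 37 C incubation with compound, liver microsomes from human donors and NADPH.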

[17] = biological target: Muscarinic acetylcholine receptor M1 (Homo sapiens) (UniProt P11229); experiment: Cholinergic receptor muscarinic 1 (CHRM1) small molecule agonists, cell-based qHTS assay (AID 1963589); also: nearly all actives have a fitted effect of over 35% in size
In short: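 Each compound was tested at 15 concentrations across three independent runs on dye-loaded CHO cells stably expressing human CHRM1, reading intracellular calcium fluorescence kinetically at 1 sec intervals.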

[18] = cAMP Responsive Elements (CRE) small molecule agonists, cell-based qHTS assay (AID 1963590)
In short: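 Cell line: CRE-bla HEK 293T; medium DMEM/10% dialyzed FBS/0.1 mM NEAA/1 mM pyruvate/25 mM HEPES; 3 h compound exposure; beta-lactamase FRET readout after 2 h substrate loading at RT.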

[19] = biological target: Beta-2 adrenergic receptor (Homo sapiens) (UniProt P07550); experiment: Adrenergic beta2 receptor (ADRB2) small molecule agonists, cell-based qHTS assay (AID 1963593); also: potency is read from the fitted curve at half-maximal effect;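 as to activation: CHO cells stably overexpressing human ADRB2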
In short: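 CHO cells stably over-expressing ADRB2 were plated overnight at 37C, then dosed with compounds plus a stimulation mix containing 100uM IBMX and 25uM Ro-20-1724 for 0.5hr at room temperature. cAMP was measured by HTRF competition, 1hr.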

| Compound | Potency [1] | outcome [2] | Potency [3] | Potency [4] | Potency [5] | Potency [6] | Potency [7] | Potency [8] | Potency [9] | Potency [10] | Potency [11] | Potency [12] | Potency [13] | Potency [14] | outcome [15] | Potency [16] | Potency [17] | Potency [18] | Potency [19] |
| --- | --- | --- | --- | --- | --- | --- | --- | --- | --- | --- | --- | --- | --- | --- | --- | --- | --- | --- | --- |
| Cc1c(Cn2ccnc2)c2ccccc2n1CCC(=O)O | inactive | inactive | inactive | inactive | inactive | inactive | inactive | inactive | inactive | inactive | inactive | inactive | inactive | inactive |  |  |  |  |  |
| CN1CCC(=C2c3ccccc3CC(=O)c3sccc32)CC1 | inactive | inactive | inactive |  | inactive | inactive | inactive |  |  |  | inactive | inactive | inactive | inactive | inactive | inactive |  |  |  |
| CCOc1cc([N+](=O)[O-])c(OCC)cc1N1CCOCC1 | inactive | inactive | inactive | inactive | inactive |  | inactive | inactive | inactive |  |  | inactive | inactive |  |  | inactive |  |  |  |
| Cc1c(C)c([N+](=O)[O-])c(C(C)(C)C)c([N+](=O)[O-])c1C |  | inactive | inactive | inactive | inactive | inactive |  | inactive | inactive | inactive | inactive | inactive | inactive | inactive | inactive | inactive | inactive | inactive |  |
| CCC(=O)Nc1ccc(O)cc1 |  | inactive | inactive |  | inactive | inactive | inactive | inactive |  | inactive | inactive | inactive | inactive | inactive | inactive |  | inactive | inactive |  |
| O[C@@H](CNC[C@H](O)[C@H]1CCc2cc(F)ccc2O1)[C@@H]1CCc2cc(F)ccc2O1 | inactive | inactive | inactive |  | inactive |  |  | 18.3 µM (active) |  | inactive | inactive | 0.15 µM (active) | inactive |  |  | inactive |  | inactive |  |
| O=C1OCc2ccccc21 | inactive | inactive | inactive | inactive |  | inactive | inactive |  |  | inactive | inactive | inactive | inactive | inactive | inactive |  | inactive | inactive | inactive |
| NC(N)=NC(=O)Cc1c(Cl)cccc1Cl | inactive |  | inactive | inactive | inactive | inactive | inactive |  |  |  | inactive | inactive |  | inactive | inactive |  |  | inactive | inactive |
| Cc1ccccc1C(=O)Nc1ccc(C(=O)N2CCCC(N(C)C)c3ccccc32)cc1 (centres undefined) |  | inactive | inactive |  | inactive |  |  |  | inactive | inactive |  | inactive | inactive | inactive | inactive | inactive | inactive |  | inactive |
| BrC(Br)C(Br)Br | inactive | inactive |  | inactive | inactive |  |  | inactive | inactive | inactive | inactive | inactive | inactive | inactive | inactive | inactive | inactive | inactive |  |
| CC(C)(O)C(=O)c1ccccc1 |  | inactive |  | inactive | inactive | inactive |  | inactive | inactive | inactive | inactive | inactive |  |  | inactive | inactive | inactive | inactive |  |
| N=C1N=C(N)c2ccccc21 |  | inactive | inactive | inactive | inactive | inactive | 36.3 µM (active) | inactive | inactive | inactive | inactive | inactive | inactive | inactive | inactive | inactive | inactive |  | inactive |
| NCCCCCC(=O)O | inactive | inactive | inactive | inactive | inactive | inactive | inactive |  |  |  | inactive | inactive | inactive | inactive |  | inactive |  | inactive |  |
| C[C@]12C=CC(=O)C=C1[C@@H](F)C[C@@H]1[C@@H]2[C@@H](O)C[C@@]2(C)[C@H]1CC[C@]2(O)C(=O)CO | inactive |  | inactive | inactive | inactive | inactive | inactive | inactive | inactive | inactive | inactive | inactive | inactive | inactive |  | inactive | inactive |  | inactive |
| Cc1[nH]c(=O)c(C#N)cc1-c1ccc2nccn2c1 |  | inactive | inactive | inactive | inactive | inactive | inactive | inactive | inactive | inactive | inactive |  | inactive | inactive | inactive | inactive | inactive | inactive |  |
| Cc1cc(CCCOc2c(C)cc(-c3noc(C(F)(F)F)n3)cc2C)on1 | inactive | inactive | inactive | inactive | inactive | inactive | inactive | inactive | inactive | inactive |  |  |  | inactive |  |  | inactive | inactive |  |
| C#CCN[C@@H]1CCc2ccccc21 | inactive | inactive | inactive | inactive |  | inactive |  |  | inactive | inactive | inactive | inactive | inactive | inactive | inactive |  | inactive |  | 29.8 µM (active) |
